Screens (PubChem BioAssay)
Shown are actives, neighbours in structure and some others; about 7.5% of the full set was active somewhere.
ELG1 genotox: genotoxicity induction in ELG1-luciferase HEK293T cells. HEK293T ELG1-luciferase reporter, luminescence, 16 h. Potency, µM (titrated, usually from 46 µM), actives largely listed as activators. hit rate 1.3% among 330,000. AID 504466; also: nearly all actives have a fitted effect of over 60% in size
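Reporter readout depends on ELG1 protein level, which increases with genetic stress. After 16 hr compound exposure at 37 °C, luciferase activity was quantified using ONE-Glo.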
SMN2 splice up: increases expression of the SMN2 splice variant; AID 1458; HEK293 SMN2-luciferase splicing reporter, luminescence, 30-36 h; Potency, µM (highest dose often 46.1 µM), usual class: activators; hit rate 2.8% among 210,000; also: nearly all actives have a fitted effect of over 55% in size
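HEK293 cells carry an SMN2 minigene-luciferase reporter in which exon 7 inclusion puts luciferase in frame. Cells were seeded at 2000 cells/well, attached for 10-12 hours, then exposed to compounds for 30-36 hours at 37C before ONE-Glo luminescence.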
Rab9 prom act: Rab9 promoter activation; Huh7 Rab9 promoter-luciferase reporter, luminescence, 24 h; Potency, µM (doses to about 9.22 µM), usual class: activators; hit rate 2.8% among 320,000; AID 485297; also: nearly all actives have a fitted effect of over 60% in size
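Measured in stably transfected Huh7 cells bearing a Rab9 promoter–luciferase construct: 24 h compound treatment at 37 °C, followed by luminescence detection.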
FLuc counter: counter-screen for miR-21 project: firefly luciferase inhibitors or activators. P08659. purified FLuc, Km substrates, luminescence inhibition. Potency, µM (series often up to 57.5 µM), usual class: inhibitors. hit rate 6.9% among 360,000; also: nearly all actives have a fitted effect of over 55% in size
Target sequence (P08659 whole entry, looked up): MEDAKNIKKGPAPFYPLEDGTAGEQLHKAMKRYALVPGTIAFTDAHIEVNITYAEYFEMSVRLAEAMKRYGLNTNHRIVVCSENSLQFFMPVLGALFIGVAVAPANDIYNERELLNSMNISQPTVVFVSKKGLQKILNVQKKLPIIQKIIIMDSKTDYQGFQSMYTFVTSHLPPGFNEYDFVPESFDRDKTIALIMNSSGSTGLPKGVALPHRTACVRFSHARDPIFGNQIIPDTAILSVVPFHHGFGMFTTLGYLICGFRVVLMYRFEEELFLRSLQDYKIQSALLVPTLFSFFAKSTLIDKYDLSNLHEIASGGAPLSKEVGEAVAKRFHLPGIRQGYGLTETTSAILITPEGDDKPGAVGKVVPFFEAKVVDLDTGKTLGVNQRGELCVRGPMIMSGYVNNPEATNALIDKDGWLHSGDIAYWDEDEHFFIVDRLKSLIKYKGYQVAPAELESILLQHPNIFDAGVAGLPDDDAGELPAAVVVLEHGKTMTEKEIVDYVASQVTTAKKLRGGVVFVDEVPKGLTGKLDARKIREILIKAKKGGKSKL
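Purified P. pyralis luciferase (10nM final) with 10uM D-luciferin and 10uM ATP (Km levels) in 50mM Tris acetate pH 7.5, 10mM Mg acetate, 0.01% Tween-20, 0.05% BSA; qHTS 6-point titration, ~60 µM downward; luminescence read.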
NPC1 promoter act: activates the NPC1 promoter; Huh7 NPC1 promoter luciferase reporter, 24 h; Potency, µM (highest dose often 9.22 µM), usual class: activators; hit rate 2.4% among 320,000; also: nearly all actives have a fitted effect of over 60% in size
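Luminescence from an NPC1 promoter-driven luciferase reporter in stably transfected Huh7 cells was measured after 24 h compound treatment at 37 °C, followed by 10 min ambient incubation with luciferase detection reagent.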
KinaseGlo FLuc: Kinase-Glo luciferase inhibition (counter-screen); Kinase-Glo luciferase, ATP luminescence, 8 min; Potency, µM (titrated, usually from 38.3 µM), usual class: inhibitors; hit rate 0.28% among 200,000; also: nearly all actives have a fitted effect of over 60% in size
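Light output from Kinase-Glo luciferase with luciferin and 10 uM ATP in 50 mM imidazole pH 7.2, KCl, MgCl2, Tween 20, BSA; compound pin-delivered, 8-min ambient incubation, then luminescence read.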
Each line names hits and unclear results; the compound was inactive in the other large screens. Calls follow the shape of the dose curve; as a rule, active = well fitted curve in the direction sought with a large enough effect; inconclusive = small, poorly fitted or top-dose-only effect, or another doubt; inactive = no such curve, though single readings can be large; an effect the other way counts as inactive or inconclusive.

Cc1cc(NC(=O)COc2ccccc2C)no1	ELG1 genotox inconclusive, Rab9 prom act 3.2µM, FLuc counter 17µM, NPC1 promoter act 3.2µM (no result: SMN2 splice up)
Oc1c(CN2CCN(c3ccccn3)CC2)cc(Cl)c2cccnc12	ELG1 genotox 7.3µM
Cn1c(NC(=O)c2ccc(F)cc2)nc2ccccc21	ELG1 genotox inconclusive, Rab9 prom act 4µM, FLuc counter 3µM, NPC1 promoter act 3.5µM (no result: SMN2 splice up, KinaseGlo FLuc)
CCOc1ccc(N(C(=O)c2ccc(Cl)cc2)S(=O)(=O)c2ccc3c(c2)n(C)c(=O)n3C)cc1	none (no result: ELG1 genotox, Rab9 prom act, NPC1 promoter act, KinaseGlo FLuc)
O=C(OCc1nc2ccccc2s1)c1cccc(S(=O)(=O)N2CCOCC2)c1	ELG1 genotox inconclusive, FLuc counter 8.5µM
O=C(N/N=C/c1ccc(Br)cc1)c1ccc(Br)o1	ELG1 genotox inconclusive, SMN2 splice up 11µM, Rab9 prom act 3.2µM, FLuc counter 4.3µM, NPC1 promoter act inconclusive
c1ccc(N2CCN(c3nc4cc5c(cc4s3)OCO5)CC2)cc1	SMN2 splice up inconclusive, Rab9 prom act 0.71µM, FLuc counter 1.1µM, NPC1 promoter act 0.79µM
COc1ccc(N2CCN(C(=O)Cn3cnc4nc5c(cc4c3=O)CCCC5)CC2)cc1	none (no result: ELG1 genotox, SMN2 splice up, Rab9 prom act, NPC1 promoter act, KinaseGlo FLuc)
CC1CN(C(=O)CSc2nc(-c3ccc(F)cc3)cs2)CC(C)O1 (stereo not given)	none
Cc1cccc(Nc2ncc3c(n2)CC(c2ccco2)CC3=O)c1 (stereo not given)	none
O=C(Nc1ccc(C(=O)N2CCOCC2)cc1)Nc1cccc(Cl)c1	SMN2 splice up inconclusive, FLuc counter 15µM, NPC1 promoter act inconclusive
O=C(/C=C/c1ccc(Cl)cc1Cl)Nc1cccc(S(=O)(=O)NC2=NCCC2)c1	ELG1 genotox inconclusive, SMN2 splice up 5.6µM, Rab9 prom act 0.35µM, FLuc counter 0.12µM, NPC1 promoter act 1µM
COc1ccc(C(=O)NCCN2CCOCC2)cc1S(=O)(=O)Nc1ccc(C)cc1	none (no result: SMN2 splice up, FLuc counter, KinaseGlo FLuc)
Clc1ccc(C2=NOC(c3nnc(-c4ccccc4)o3)C2)cc1 (stereo not given)	none (no result: SMN2 splice up, KinaseGlo FLuc)
O=Nc1c2cc(-c3ccccc3)[nH]nc-2c2ccccc12	ELG1 genotox inconclusive, SMN2 splice up 0.501µM, Rab9 prom act inconclusive, FLuc counter 0.426µM, NPC1 promoter act 3.16µM, KinaseGlo FLuc 2.24µM
COC(=O)C1=C(C(=O)OC)[C@@H]2N(Cc3ccccc3)c3ccccc3[C@@]23C[C@@H](C(=O)OC)N(S(=O)(=O)c2ccc(OC)cc2)C3=N1	none (no result: ELG1 genotox, Rab9 prom act, FLuc counter, NPC1 promoter act)
COc1ccc(/C=N/Nc2nccnc2Cl)cc1	ELG1 genotox 1.5µM, SMN2 splice up 14µM, Rab9 prom act 0.45µM, FLuc counter 2.7µM, NPC1 promoter act 1.3µM, KinaseGlo FLuc 7.1µM
COc1ccc(NC(=O)c2noc3c2CCCCC3)cc1	ELG1 genotox inconclusive, SMN2 splice up 7.9µM, Rab9 prom act inconclusive, FLuc counter 12µM, NPC1 promoter act 1.4µM
O=C(NCCO)Nc1ccc2nsnc2c1	none
O=C(O)CCN1C(=O)CC(N2C(=O)/C(=C/c3ccc(Cl)cc3)SC2=S)C1=O (stereo not given)	FLuc counter 19µM
Cc1cccc(CS(=O)(=O)CC2Nc3ccc(C(=O)NCc4ccccc4Cl)cc3NC2=O)c1 (stereo not given)	none (no result: ELG1 genotox, SMN2 splice up, Rab9 prom act, NPC1 promoter act, KinaseGlo FLuc)
CCc1ccc(C(=O)NC2CCCCC2)s1	SMN2 splice up 13µM, Rab9 prom act 2.2µM, FLuc counter 12µM, NPC1 promoter act 2.5µM
COc1ccc(CCNc2nc(-c3ccc(O)cc3)cs2)cc1OC	FLuc counter 17µM (no result: SMN2 splice up, KinaseGlo FLuc)
Cc1ccc(S(=O)(=O)Nc2ccc3c(c2)c(C(=O)OC(C)C)c(C)n3S(=O)(=O)c2ccc(C)cc2)cc1	none (no result: ELG1 genotox, Rab9 prom act, NPC1 promoter act, KinaseGlo FLuc)
CN(C)c1ccc(N=Nc2ccccc2C(=O)OCC(=O)NCC2CCCCC2)cc1	FLuc counter 4.78µM
O=C(Nc1nc(-c2nc3ccccc3s2)cs1)C1CC1	ELG1 genotox 2.59µM, SMN2 splice up 7.08µM, Rab9 prom act 0.708µM, FLuc counter 3.01µM, NPC1 promoter act 1.41µM
CC(=O)Nc1cccc(Cn2cccn2)c1	none
CCc1ccccc1S(=O)(=O)Cc1ccc(C(=O)NCCc2ccc(C)cc2)o1	none (no result: ELG1 genotox, Rab9 prom act, NPC1 promoter act, KinaseGlo FLuc)
O=C(CSc1nc2ccc(Cl)cc2o1)NCc1ccc2c(c1)OCO2	none
CCc1ccc(Nc2ncc3c(n2)CC(C)(C)CC3=O)cc1	ELG1 genotox inconclusive, Rab9 prom act 2.5µM, FLuc counter 15µM, NPC1 promoter act 3.2µM (no result: SMN2 splice up, KinaseGlo FLuc)
O=C(Nc1nccs1)c1cc(Cl)ccc1[N+](=O)[O-]	none
